Active and inactive are the calls of the source. Where a call stands in place of a potency, no number is given. The call rests on the fitted dose curve; in most records, active means well fitted inhibition curve with a large enough effect; inconclusive means small, poorly fitted or top-dose-only effect; inactive means flat fitted curve, though single readings scatter.

Drawing on PubChem BioAssay (NCATS), this text covers Potency for 40 molecules.

Sequence of DNA dC->dU-editing enzyme APOBEC-3G (Homo sapiens) (Q9HC16 whole entry, looked up): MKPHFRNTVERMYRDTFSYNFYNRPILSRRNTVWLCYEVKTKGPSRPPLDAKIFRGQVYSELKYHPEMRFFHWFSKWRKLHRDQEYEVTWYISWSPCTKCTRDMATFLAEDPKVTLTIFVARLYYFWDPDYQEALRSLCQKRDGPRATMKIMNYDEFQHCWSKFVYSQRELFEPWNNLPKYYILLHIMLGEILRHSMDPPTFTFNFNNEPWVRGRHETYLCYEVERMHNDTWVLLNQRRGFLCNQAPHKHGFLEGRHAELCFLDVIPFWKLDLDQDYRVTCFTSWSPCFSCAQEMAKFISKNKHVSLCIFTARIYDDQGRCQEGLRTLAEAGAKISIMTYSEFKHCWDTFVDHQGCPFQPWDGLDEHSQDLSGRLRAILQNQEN

The assay addresses DNA dC->dU-editing enzyme APOBEC-3G (Homo sapiens) (UniProt Q9HC16). Briefly: qHTS for inhibitors of Vif-A3G interactions: Validation (AID 588379). The conditions noted are these: Vif-A3G protein interaction assay; series mostly up to 46.1 µM. The text has this: The recent discovery and characterization of host restriction factors, which provide a potent defense to invading retroviruses, has provided new targets for antiviral drug development. APOBEC3G (A3G) and APOBEC3F (A3F) are potent cytidine deaminases that block HIV-1 replication; HIV-1 expresses the Vif protein, which counteracts A3G and A3F by binding to them and inducing their proteasomal degradation.
The Vif-A3G and Vif-A3F interactions provide two potential targets for development of small molecules which can interfere with the ability of Vif to degrade A3G or A3F. […] To identify inhibitors that can interfere with Vif mediated degradation of A3G and A3F, we have developed Hela cell lines that stably express A3G or A3F tagged with eYFP at the C-terminal end (A3G-eYFP or A3F-eYFP, respectively) and Vif. In the absence of an inhibitor, Vif induces degradation of A3G-eYFP and A3F-eYFP, and the cells are not fluorescent. In the presence of an inhibitor, it is expected that Vif will be unable to degrade A3G-eYFP and/or A3F-eYFP, resulting in an increase in yellow fluorescence. In this assays Vif A3G was screened against the Molecular Library Small Molecile Repository (MLSMR).
NIH Chemical Genomics Center [NCGC]
NIH Molecular Libraries Probe Centers Network [MLPCN]
Assay Submitter (PI): Vinay Pathak, National Cancer Institute
5 uL of 700 cells/well of A3G-YFP cells are dispensed into black, clear bottom plates. The plates are incubated overnight at 37 deg C. 23 nL of compounds are added by pintool. The plates are incubated overnight at 37 deg C and then read on the TTP Acumen (Ex 488/ Em 500-530).
A general note: qHTS replaces the single test concentration by a dilution series.
On to `O=C(CCCN1CCC2(CC1)C(=O)N(Cc1cccc(F)c1)CN2c1ccccc1)c1ccc(F)cc1`, for which the Potency result is “inactive”.

Regarding `C/C(=C\[C@@H](N)C(=O)O)CP(=O)(O)O`, the Potency entry is “inactive”.

Regarding `O=C(O)/C=C\CO`, the Potency entry is “inactive”.

In the case of `CCCN(CCC)[C@@H]1CCc2c(OC)cccc2[C@@H]1C`, the Potency result was “inactive”.

In the case of `CS(=O)(=O)Nc1ccc(Cc2noc(-c3ccc4[nH]cc(CCN)c4c3)n2)cc1`, the Potency entry was “inactive”.

On to `c1ccc(CCCCN2CCC(c3ccccc3)CC2)cc1`, for which the Potency entry is “inactive”.

As to `CCCOc1ccc2[nH]cc(C3=CCNCC3)c2n1`, the Potency entry was “inactive”.

`S=C=Nc1cccc(C2(N3CCCCC3)CCCCC2)c1`: the Potency entry was “inactive”.

Take `COc1ccc2c3c([nH]c2c1)C(C)=NCC3`: the Potency result was “inactive”.

As to `CN1C[C@H](CNC(=O)OCc2ccccc2)C[C@H]2c3cccc4c3c(cn4C)C[C@@H]21`, the Potency entry is “inactive”.

With `CN1[C@@H]2CC[C@H]1CC(O[C@@H](c1ccccc1)c1ccc(Cl)cc1)C2` (stereo not given in full), the Potency entry is “inactive”.

Regarding `CC(C)[C@@H]1CN[C@H](C(=O)O)[C@@H]1CC(=O)O`, the Potency result was “inactive”.

On to `NC[C@H](CP(=O)(O)O)c1ccc(Cl)cc1`, for which the Potency result was “inactive”.

As to `CN[C@@H](Cc1c[nH]c2ccccc12)C(=O)O`, the Potency result was “inactive”.

For `C/C=C1/CN2CC[C@]34C(=C(C=O)[C@H]1C[C@@H]23)Nc1ccccc14`, the Potency result was “inactive”.

With `O=C(O)[C@H]1[C@H]2CN[C@H](C(=O)O)[C@H]21`, the Potency entry is “inactive”.

Regarding `Ic1cncc(OC[C@@H]2CCN2)c1`, the Potency entry was “inactive”.

On to `C[C@@H]1O[C@H](O[C@@H]2C[C@@H](O)[C@]3(CO)[C@H]4[C@H](O)C[C@]5(C)[C@@H](C6=CC(=O)OC6)CC[C@@]5(O)[C@@H]4CC[C@]3(O)C2)[C@@H](O)[C@H](O)[C@H]1O`, for which the Potency entry is “inactive”.

On to `C=CCN1C[C@H](C)N([C@H](c2ccc(C(=O)N(CC)CC)cc2)c2cccc(O)c2)C[C@H]1C`, for which the Potency result was “inactive”.

For `CN(C(=O)Cc1ccc(Cl)c(Cl)c1)[C@H](CN1CCCC1)c1cccc(N=C=S)c1`, the Potency entry was “inactive”.

As to `CN1CCN(C(=O)O[C@@H]2c3nccnc3C(=O)N2c2ccc(Cl)cn2)CC1`, the Potency result was “inactive”.

As to `O=C(/C=C\c1ccc(Cl)cc1)N[C@@]12CCC(=O)[C@@H]3Oc4c(O)ccc5c4[C@@]31CCN(CC1CC1)[C@@H]2C5`, the Potency result was “inactive”.

For `CN1C(=O)CCS(=O)(=O)[C@H]1c1ccc(Cl)cc1`, the Potency entry was “inactive”.

Regarding `CC(C)(Cc1c[nH]c2ccc(Cl)cc12)NCCOc1ccccc1OCC1CC1`, the Potency result is “inactive”.

For the molecule `CC(C)n1cnc2c(C(=O)N[C@H]3CN4CCC3CC4)cc(Cl)cc21`, the Potency result is “inactive”.

Consider `C[C@H](N)Cc1c[nH]c2ccc(O)cc12`, for which the Potency entry was “inactive”.

In the case of `CC(C)(C)NC[C@@H](O)COc1cccc2[nH]c(C#N)cc12`, the Potency entry is “inactive”.

Regarding `O=C(O)Cc1cccnc1C(=O)O`, the Potency result is “inactive”.

Consider `Cc1o[nH]c(=O)c1C[C@H](N)C(=O)O`, for which the Potency result is “inactive”.

With `CCCCCCCCCOc1ccc2[nH]cc(CCN)c2c1`, the Potency entry is “inactive”.

`CN1[C@@H]2CC[C@H]1CC(OC(c1ccc(F)cc1)c1ccc(F)cc1)C2` (stereo not given in full): the Potency result is “inactive”.

As to `C/C(O)=C(/C#N)C(=O)Nc1cc(Br)ccc1Br`, the Potency result was “inactive”.

As to `CNCCc1cnc[nH]1`, the Potency entry is “inactive”.

Regarding `CCCN1C[C@H](C)N([C@H](c2ccc(C(=O)N(CC)CC)cc2)c2cccc(OC)c2)C[C@H]1C`, the Potency entry was “inactive”.

As to `N[C@H](CP(=O)(O)O)C(=O)O`, the Potency entry is “inactive”.

Turning to `COC(=O)CN1CN(c2ccccc2)C2(CCN(Cc3ccc4ccccc4c3)CC2)C1=O`, the Potency entry is “inactive”.

For the molecule `CCC1CN2CCC1CC2C(O)c1ccnc2ccccc12` (stereo not given), the Potency entry was “inactive”.

On to `O=CN1CCCCC1C1CC[C@H]2CCCCN2C1` (stereo not given in full), for which the Potency result was “inactive”.

Regarding `C=C(C)[C@H]1CN[C@H](C(=O)O)[C@@H]1CC(=O)O`, the Potency result was “inactive”.

On to `c1ccc(C[C@@H](c2ccccc2)N2CCCCC2)cc1`, for which the Potency entry was “inactive”.
